The values below come from paper PMC11062922 (Nature Chemical Biology, 2023).

SMILES strings stand for the structures. Where two headings read alike, the source gives them in different places.

Design in all cases: species or system human, MV4-11 + K-562 + COLO205 + SK-N-BE2 + OVCAR-8
For one test, the system named is AXL. The following applies: read-out: apparent Kd, n = 1.
The next test has as its system CSK. Conditions: read-out: apparent Kd, n = 1.
Another test concerns EPHA1. Conditions: read-out: apparent Kd, n = 1.
The subject of the next test is EPHB3. Conditions: read-out: apparent Kd, n = 1.
In a further test the test system is FYN. The following applies: read-out: apparent Kd, n = 1.
The test system of the next test is LYN. The following applies: read-out: apparent Kd, n = 1.
Another test concerns ROCK1. The following applies: read-out: apparent Kd, n = 1.
The subject of a further test is ULK1. The following applies: read-out: apparent Kd, n = 1.
In a further test the test system is PRKG1. The following applies: read-out: apparent Kd, n = 1.
For another test, the system named is RIPK2. Conditions: read-out: apparent Kd, n = 1.
The subject of the next test is MTOR. Conditions: read-out: apparent Kd, n = 1.
In another test the test system is PIK3CG. Conditions: read-out: apparent Kd; compound concentrations:100 nM and 1000 nM (sheet 'Samples'); n = 1.
Another test relates to CDC42BPG. Conditions: read-out: apparent Kd; compound concentrations:100 nM and 1000 nM (sheet 'Samples'); n = 1.
The test system of another test is PDGFRB. The following applies: read-out: apparent Kd; compound concentrations: 100 nM and 1000 nM (sheet 'Samples'), CATDS: 6.5181238774795402E-3; n = 1.
The test system of the next test is ACVR1B. The following applies: read-out: apparent Kd; compound concentrations:100 nM and 1000 nM (sheet 'Samples'); n = 1.
The subject of another test is TGFBR2. The following applies: read-out: apparent Kd; compound concentrations:100 nM and 1000 nM (sheet 'Samples'); n = 1.
Setting [1] is: compound concentrations:100 nM and 1000 nM (sheet 'Samples').

In the case of `Cl.Cl.NCC(C(=O)Nc1cc(Br)c(-c2ccnc3[nH]ccc23)s1)c1ccccc1.NCC(C(=O)Nc1cc(Br)c(-c2ccnc3[nH]ccc23)s1)c1ccccc1` (centres unmarked) [GSK1269851A], the potency estimated from few doses was 1610 nM in the test on AXL (setting [1]); 674 nM in the test on CSK (setting [1]); 516 nM in the test on EPHA1 (setting [1]); 1180 nM in the test with EPHB3 (setting [1]); 680 nM in the test with FYN (setting [1]); 586 nM with LYN (setting [1]). Moreover, the potency estimated from few doses was 894 nM with ROCK1 (setting [1]) and 705 nM in the test on ULK1 (setting [1]).
With `CCn1c(-c2nonc2N)nc2c(C#CC(C)(C)O)nc(OCCNC)cc21.Cl` [GSK949675A], the potency estimated from few doses in the test with PRKG1 (setting [1]) was 1370 nM.
In the case of `CC(C)N1CCC(n2cnc(-c3ccc(F)cc3)c2-c2ccnc(N)n2)CC1` [SB-223132], the potency estimated from few doses was 898 nM with CSK (setting [1]), 1410 nM in the test with EPHB3 (setting [1]) and 559 nM in the test on RIPK2 (setting [1]).
Take `CN1C[C@@H]2Cn3c(c(C4=C(c5cn(C)c6ccccc56)C(=O)NC4=O)c4ccccc43)C[C@H]2C1.Cl` [RO0320234-001]: the potency estimated from few doses in the test on AXL (setting [1]) was 1340 nM; with CSK (setting [1]) it was 552 nM; in the test on EPHA1 (setting [1]), 368 nM; with EPHB3 (setting [1]), 1030 nM; in the test with FYN (setting [1]), 209 nM; with LYN (setting [1]), 158 nM. Moreover, the potency estimated from few doses with MTOR (setting [1]) was 186 nM; in the test on PIK3CG, 1400 nM; in the test on RIPK2 (setting [1]), 407 nM; in the test with ULK1 (setting [1]), 768 nM.
As for `CCn1c(-c2nonc2N)nc2c(C#CCN)ncc(OCCCN)c21.O=C(O)C(F)(F)F` [GSK561866B], in the test on ROCK1 (compound concentrations: 100 nM and 1000 nM (sheet 'Samples'), CATDS: 8.4465602866789904E-2), the potency estimated from few doses is 1010 nM.
For the compound `Clc1cc(Cl)cc(Nc2ccnc(Nc3cc(Cl)cc(Cl)c3)n2)c1` [GSK175726A], the potency estimated from few doses with AXL (compound concentrations: 100 nM and 1000 nM (sheet 'Samples'), CATDS: 8.4752300032334103E-3) is 1710 nM; in the test on CSK (compound concentrations: 100 nM and 1000 nM (sheet 'Samples'), CATDS: 1.17668577174877E-2) it was 462 nM; with EPHA1 (compound concentrations: 100 nM and 1000 nM (sheet 'Samples'), CATDS: 1.41379738320296E-2), 280 nM; in the test on EPHB3 (compound concentrations: 100 nM and 1000 nM (sheet 'Samples'), CATDS: 8.8361902766531698E-3), 1370 nM; in the test with FYN (compound concentrations: 100 nM and 1000 nM (sheet 'Samples'), CATDS: 1.87889991520305E-2) it was 150 nM; with LYN (compound concentrations: 100 nM and 1000 nM (sheet 'Samples'), CATDS: 1.7701594212269099E-2), 169 nM. Moreover, the potency estimated from few doses was 172 nM with MTOR (compound concentrations: 100 nM and 1000 nM (sheet 'Samples'), CATDS: 1.7554405068834999E-2); 457 nM in the test with RIPK2 (compound concentrations: 100 nM and 1000 nM (sheet 'Samples'), CATDS: 1.18071418274956E-2); 1670 nM in the test with ULK1 (compound concentrations: 100 nM and 1000 nM (sheet 'Samples'), CATDS: 8.5136949732422407E-3).
Regarding `NCCNS(=O)(=O)c1ccc(-c2ccnc3[nH]ccc23)cc1` [GSK977617A], the potency estimated from few doses in the test with AXL (setting [1]) was 1330 nM; with CDC42BPG it was 442 nM; with CSK (setting [1]) it was 757 nM; in the test with EPHA1 (setting [1]), 723 nM; in the test with EPHB3 (setting [1]), 1780 nM; in the test on FYN (setting [1]) it was 1010 nM. Moreover, the potency estimated from few doses with LYN (setting [1]) is 936 nM; with PRKG1 (setting [1]), 621 nM; with RIPK2 (setting [1]) it was 974 nM; with ULK1 (setting [1]), 718 nM.
Take `COc1ccc(Nc2ncc(C#N)c(Nc3ccccc3C(N)=O)n2)cc1N1CCN(C)CC1.Cl` [GSK1558669A]: the potency estimated from few doses in the test with FYN (compound concentrations: 100 nM and 1000 nM (sheet 'Samples'), CATDS: 8.8706126087949692E-3) is 276 nM; in the test with LYN (compound concentrations: 100 nM and 1000 nM (sheet 'Samples'), CATDS: 6.9772111779179699E-3), 724 nM; in the test on PDGFRB it was 1030 nM; in the test with ULK1 (compound concentrations: 100 nM and 1000 nM (sheet 'Samples'), CATDS: 1.40188360119969E-2), 77.8 nM.
Take `Cl.Nc1c(C(=O)c2cccc(C#CCN3CCCCC3)c2)cnn1-c1ccc(F)cc1` [RO1154461-001]: the potency estimated from few doses in the test on CSK (compound concentrations: 100 nM and 1000 nM (sheet 'Samples'), CATDS: 1.25977312115917E-2) was 877 nM; in the test on EPHA1 (compound concentrations: 100 nM and 1000 nM (sheet 'Samples'), CATDS: 1.62394808146854E-2), 463 nM; with EPHB3 (compound concentrations: 100 nM and 1000 nM (sheet 'Samples'), CATDS: 1.0883176780773701E-2), 1390 nM; with RIPK2 (compound concentrations: 100 nM and 1000 nM (sheet 'Samples'), CATDS: 1.2186963927709901E-2) it was 966 nM.
With `Cc1cccc(-c2nc(Nc3ccncc3)c3sccc3n2)n1` [GW869641X], the potency estimated from few doses in the test with ACVR1B was 0.703 nM; in the test with RIPK2 (setting [1]), 722 nM; in the test with TGFBR2 it was 363 nM.
`CCn1c(-c2nonc2N)nc2c(C#CC(C)(C)O)nc(OC[C@@H](N)c3ccccc3)cc21` [GSK938890A]: in the test on PRKG1 (compound concentrations: 100 nM and 1000 nM (sheet 'Samples'), CATDS: 5.6529109044468798E-2), the potency estimated from few doses was 866 nM.
Regarding `Cc1ccc2c(-c3ccncc3)c(-c3ccc(F)cc3)nn2c1.Cl` [GW461484A], the potency estimated from few doses in the test with ACVR1B is 696 nM; in the test with CSK (setting [1]), 893 nM; in the test with EPHA1 (setting [1]), 643 nM; in the test on EPHB3 (setting [1]), 1960 nM; in the test with FYN (setting [1]), 1170 nM; in the test with LYN (setting [1]), 1010 nM. Also, in the test on MTOR (setting [1]), the potency estimated from few doses was 571 nM.
Consider `CCn1c(-c2nonc2N)nc2c(C#CC(C)(C)O)nc(OCCN)cc21.CCn1c(-c2nonc2N)nc2c(C#CC(C)(C)O)nc(OCCN)cc21.Cl.Cl` [GSK902056A], for which the potency estimated from few doses in the test with PRKG1 (setting [1]) was 1230 nM.
